High-throughput results deposited in PubChem by National Center for Advancing Translational Sciences (NCATS).
Shown are actives, neighbours in structure and some others; about 7.1% of the full set was active somewhere.
IL1B secr inh – inflammasome signaling inhibition, IL-1 beta readout. activity change, % at 57.5 µM. THP-1 LPS/ATP IL-1B secretion, AlphaLISA, 16 h; hits give low values. actives 4.7% (n = 360,000); in the data active = activity change below about -50%; inconclusive = mostly about -30% to -49%; also: % is scaled to controls: 0 for no effect and ±100 for the full control effect
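Secreted IL-1B measured by AlphaLISA bead assay after 16 h compound exposure of THP-1 cells; compounds (final up to 57.5 uM) added 1 h before LPS (250 ng/mL) and ATP (1.25 mM) stimulation; lower signal means less secretion.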
ATXN2 expr inh – reduces ATXN2 reporter expression in HEK-293 cells. AID 1745845. actives 0.72% (n = 360,000). HEK-293 ATXN2-luciferase reporter, luminescence, 24 h. Potency, µM (titrated, usually from 57 µM), inactives show top-dose activity change, negative = inhibition, usual class: inhibitors; also: potency is read from the fitted curve at half-maximal effect; % is scaled to controls: 0 for no effect and ±100 for the full control effect; nearly all actives have a fitted effect of over 55% in size
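ATXN2-luciferase reporter cells (luciferase flanked by upstream and downstream ATXN2 gene portions) were treated 24 h at 37 °C with compounds at up to 57 uM. SteadyGlo luminescence gave expression; GF-AFC fluorescence gave viability.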
SW480 rerep – induces DNA re-replication in SW480 colon adenocarcinoma cells. actives 1.8% (n = 340,000). Potency, µM (titrated, usually from 46.1 µM), for inactives: at the top dose re-replication activation, usual class: activators. SW480 DNA re-replication, Hoechst DNA content imaging, 48 h; also: potency is read from the fitted curve at half-maximal effect; % of control where 0% means no effect; nearly all actives have a fitted effect of over 55% in size
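250 cells/well; 23 nL cpd via pin tool; 48 hr, 37 C, 5% CO2; Hoechst 40 min; imager read of total nuclear intensity, ex 405/em 500-530 nm.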
MCF10A rereplic – DNA re-replication induction in MCF 10a cells. AID 624296. actives 2.9% (n = 350,000). MCF 10A DNA re-replication, Hoechst nuclear intensity, 48 h. Potency, µM (doses to about 46.1 µM), for inactives: top-dose activity, positive = re-replication, actives largely listed as activators; also: potency is read from the fitted curve at half-maximal effect; % of control where 0% means no effect; nearly all actives have a fitted effect of over 50% in size
ATXN viability – reduces viability in counter-screen for ATXN expression inhibitors; S2 cells (HEK-293 line with an ATXN2-luciferase reporter) viability, CellTiter-Fluor protease fluorescence, 24 h; Potency, µM (top dose mostly 56.7 µM), hits mostly cytotoxic; actives 0.49% (n = 400,000); also: potency is read from the fitted curve at half-maximal effect; nearly all actives have a fitted effect of over 40% in size
PINK1 modulator – changes PINK1 expression; actives 0.2% (n = 410,000); Potency, µM (series often up to 76.6 µM), for inactives: at the top dose activation (PINK1 increase), most hits filed as activators; PINK1 immunofluorescence, high-content cytometry, 24 h; AID 624263; active = well fitted activation curve with a large enough effect; inconclusive = small, poorly fitted or top-dose-only effect; cell line not stated here; also: potency is read from the fitted curve at half-maximal effect; % of control where 0% means no effect; nearly all actives have a fitted effect of over 65% in size
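Compound titrations (5 concentrations, 24 h) on a stable cell line; DMSO and CCCP controls. Endpoint: fixed-cell PINK1 immunofluorescence with mitochondrial, cell and nuclear markers, scanned by microplate cytometer.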
Starred values were filed as active, the others as inactive; i = inactive; ? = inconclusive; nt = no result given; ! = not active in a repeat; [ ] = another dose, or the depositor's remark. Unless noted, calls follow the shape of the dose curve; as a rule, active = well fitted curve in the direction sought with a large enough effect; inconclusive = small, poorly fitted or top-dose-only effect, or another doubt; inactive = no such curve, though single readings can be large; an effect the other way counts as inactive or inconclusive.

SMILES	IL1B secr inh	ATXN2 expr inh	SW480 rerep	MCF10A rereplic	ATXN viability	PINK1 modulator
CCOc1cc(-c2noc(N)c2C#N)cc(OCC)c1OCC	6	-1%	-2%	1%	?	2%
COc1ccc(Cn2cc(C(=O)c3ccc(C)c(C)c3)c(=O)c3ccccc32)cc1	nt	?	nt	nt	nt	-1%
O=C1N(Cc2cccc(Cl)c2)C[C@@H]2C[C@@H](c3cccn3-c3cccnc3)N3CCC[C@@]123	-56*	?	0%	?	?	2%
COc1ccc(NC(=O)CCn2nc(-c3ccc(Cl)cc3)c3ccccc3c2=O)cc1	nt	4%	nt	nt	i	1%
O=[N+]([O-])c1ccc(/C=N/NC(=S)Nc2ccc(Cl)cc2Cl)s1	25	nt	21µM*	?	?	18%
Cc1[nH]c2ccc(C(=O)OC(C)C(=O)N(C)C3CCCCC3)cc2c1C (centres undefined)	-81*	23%	17%	20%	i	8%
CC(O)C(NS(=O)(=O)c1ccc(Cl)cc1)C(=O)OCC(=O)c1ccc2c(c1)NC(=O)CO2 (centres undefined)	13	-14%	-5%	-4%	?	0%
CC(=O)N1N=C(c2ccc(Br)cc2)CC1c1cn(C)c2ccccc12 (centres undefined)	12	-7%	24%	18µM*	i	10%
COc1cc(OC)cc(C(=O)Nc2ccc(N3CCN(C(=O)c4cccs4)CC3)cc2)c1	-9	-21%	?	18µM*	i	?
CCC1(C2CCN(Cc3ccc(OC)cc3)CC2)NC(=O)N(CC2COc3ccccc3O2)C1=O (centres undefined)	nt	nt	nt	nt	i	0%
O=C(O)CSc1cc(C(=O)c2cc(F)ccc2O)cn2c(=O)c3c(-c4ccccc4)csc3nc12	11	nt	-20%	13µM*	i	0%
COc1ccc(/C(C)=N/Nc2nc3ccccc3nc2C)cc1	10	-21%	18µM*	15µM*	i	8%
COC(=O)c1c(SC)nc2ccccc2c1OCc1ccccc1Cl	nt	-10%	nt	nt	i	2%
Cn1c(=O)[nH]c(=O)c2c1nc(N1CCNCC1)n2Cc1ccccc1Cl	5	-28%	-38%	2.9µM*	?	2%
CCOC(=O)Nc1ccc2c(c1)N(C(=O)CCN1CCOCC1)c1ccccc1S2	-28	4%	-6%	?	i	0%
Fc1ccc(-c2csc3ncnc(Cl)c23)cc1	-7	-5%	?	?	i	0%
CC(=O)C1(O)C(C)CC2C3CC=C4CC(O)CCC4(C)C3CCC21C (centres undefined)	-2	9%	-6%	-1%	i	-2%
Cc1ccc(CN2C(=O)C(=O)c3cc(C)ccc32)cc1	84	4%	?	?	?	3%
COc1ccccc1CNC(=O)c1cccn1-c1nnc(N2CCCC2)s1	nt	nt	nt	nt	nt	0%
c1ccc2c(c1)Nc1cc3ccccc3cc1S2	4	11%	3%	?	i	-1%
Cc1ccc(CNC(=O)CCCc2ccccc2)cc1	12	-6%	-1%	20%	i	3%
Cc1ccc(CNC(=O)Cn2nnc(C(=O)Nc3cc(C)ccc3C)c2N)cc1	47	?	-1%	7%	i	5%
O=[N+]([O-])c1ccc(N=Nc2c(O)[nH]c3ccc(F)cc23)cc1	-10	-13%	?	7.3µM*	?	1%
COc1ccc(C(=O)/C=C/c2ccccc2F)c(OC(=O)c2ccc([N+](=O)[O-])cc2)c1	-101*	-1%	?	15µM*	?	-3%
Cc1csc(N/N=C/c2ccccn2)n1	-100*	14µM*	3.7µM*	?	nt	30%
SMILES	IL1B secr inh	ATXN2 expr inh	SW480 rerep	MCF10A rereplic	ATXN viability	PINK1 modulator
C=CCNc1nc(NCc2ccccc2)c(C#N)c2c1CN(C)CC2	?	-3%	15%	?	i	-1%
Cc1cc(Cl)ccc1OCc1n[nH]c(=S)n1C1CCCCC1	20	2%	-1%	26µM*	i	-2%
CC(C)(C)[C@H]1CCC(=O)N([C@H](CSc2ccccc2)Cc2ccccc2)CC1	-8	-15%	0%	-1%	?	?
Cc1ccc(S(=O)(=O)N2C[C@H]3n4c(=O)ccc(=O)n4C[C@H](OC(=O)NCc4ccco4)[C@@]3(O)C2)cc1	-54*	-25%	nt	nt	i	2%
O=c1oc2c(F)cc(F)cc2cc1S(=O)(=O)c1ccc(F)cc1	nt	nt	nt	nt	nt	2%
CCOC(=O)c1c(C)[nH]c(C2=NNC(=NC3CC3)SC2)c1C	-50*	11µM*	-22%	-13%	i	-1%
S=c1nc[nH]c2n[nH]nc12	nt	nt	nt	nt	nt	1%
COc1ccc(-c2nc(C#N)c(NC(C)C)o2)cc1	-50*	29%	10%	9%	i	nt
CCn1cc(CNC(=O)c2cccc([N+](=O)[O-])c2)c(C)n1	22	1%	-1%	-2%	i	-1%
CCn1c2ccccc2c2cc(CN3CCN(Cc4cc(OC)c(O)c(OC)c4)CC3)ccc21	nt	nt	nt	nt	nt	5%
CC(C)(C)OC(=O)N1O[C@H]2C[C@@H]1[C@@H]1[C@@H]2N=NN1C12CC3CC(CC(C3)C1)C2	16	-2%	21µM*	-3%	?	2%
COc1cc(CNCc2ccccn2)ccc1OCc1cccc(Cl)c1	-80*	-2%	?	13µM*	i	1%[38.3 µM]
CN1CCN(c2ccc(-c3cccc(NC(=O)COc4ccc(Cl)cc4)c3)nn2)CC1	-70*	-12%	-5%	?	?	-2%
Cn1ccnc1SCC(=O)Nc1ccc(SC(F)F)cc1	-20	nt	-4%	-5%	i	2%
CCN(CC)CCNC(=O)C(=O)Nc1cc2c3c(c1)CCC(=O)N3CCC2	-62*	23%	-10%	0%	i	-1%
O=C(NCC(=O)N(c1ccc(F)cc1)C(C(=O)NC1CCCCC1)c1cccnc1)c1ccco1 (centres undefined)	9	2%	-3%	-4%	i	5%
O=C(Oc1c(Cl)cc(Cl)c2cccnc12)c1ccco1	?	?	?	21µM*	?	6%
CCCCN(C)CCN1C(=O)C2C(C(=O)Nc3ccc(Cl)cc3)C3C=CC2(O3)C1C(=O)NC1CCCCC1 (centres undefined)	-60*	-14%	12%	?	?	4%
c1ccc2cc(C3CCCCC3)ncc2c1	48	-2%	-3%	11%	i	8%
